The values that follow come from PMC6792352, “Limited Chemical Structural Diversity Found to Modulate Thyroid Hormone Receptor in the Tox21 Chemical Library” (Environmental Health Perspectives, 2019).

This experiment has as its system thyroid hormone receptor (endogenous TRα and TRβ). On the set-up: species or system GH3-TRE-Luc (rat pituitary); GH3-TRE-Luc luciferase reporter, antagonist mode against 1 nM T3, loss of signal, qHTS. Particulars: read-out: Average AC50 (uM) GH3-TRE-Antag, antagonist mode, 1 nM T3, no GH3 cytotoxicity hit, Average AC50 (uM) GH3-TRE-Antag, 24 h.
What is called AC50 is the concentration at which the activity in the assay is half-maximal. In the case of `CCCCCCn1cc[n+](C)c1` [1-Hexyl-3-methylimidazolium hexafluorophosphate], the AC50 came out at 53.8 µM.
`CC(C)c1c(C(=O)Nc2ccccc2)c(-c2ccccc2)c(-c2ccc(F)cc2)n1CC[C@@H](O)C[C@@H](O)CC(=O)O` [Atorvastatin]: the concentration at half-maximal activity (AC50) was 0.321 µM.
Turning to `CCCCCC[n+]1ccccc1` [1-Hexylpyridinium bromide], the half-maximal activity concentration (AC50) is 62.1 µM.
